A short description of assay [1]: qHTS assay to identify small molecule antagonists of the thyroid receptor (TR) signaling pathway (AID 743065). Further: nearly all actives have a fitted effect of over 55% in size. Further: potency means the concentration at half of the fitted maximal effect. In short, it runs like this:
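GH3.TRE-Luc rat pituitary cells carrying two TR response elements driving luciferase were plated for 4 h, given compound plus 1 nM T3 (final), and incubated 23.5 h at 37 C. ONE-Glo luminescence measured reporter inhibition; CellTiter-Fluor fluorescence tracked cytotoxicity.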
(qHTS replaces the single test concentration by a dilution series.)

The subject of assay [2] is thyroid hormone receptor (rat, GH3 cells). As to the kind of experiment: qHTS assay to identify small molecule agonists of the thyroid receptor (TR) signaling pathway (AID 743066; calls by dose curve).
Assay [3] has as its target Estrogen receptor (Homo sapiens) (UniProt P03372). As to the kind of experiment: qHTS assay to identify small molecule antagonists of the estrogen receptor alpha (ER-alpha) signaling pathway (AID 743069; active means well fitted curve in the direction sought with a large enough effect in the signal ratio in the repeat runs, not every such curve was filed as active; the % refers to the signal ratio). In short, it runs like this:
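Estradiol-stimulated ER-alpha-UAS-bla HEK293 cells, 18 hr compound exposure at 37C. LiveBLAzer B/G substrate, 2 hr RT, fluorescence read.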

Assay [4] in a line: qHTS assay to identify small molecule antagonists of the estrogen receptor alpha (ER-alpha) signaling pathway - cell viability counter screen (AID 743074; calls by dose curve;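 further: HEK293 cells carrying ER-alpha-UAS-bla reporter stimulated with 17beta-estradiol; nearly all actives have a fitted effect of over 45% in size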).
The target of assay [5] is Estrogen receptor (Homo sapiens) (UniProt P03372). As to the kind of experiment: qHTS assay to identify small molecule agonists of the estrogen receptor alpha (ER-alpha) signaling pathway (AID 743075; calls by dose curve;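 further: HEK293 GripTite cells with ER-alpha and UAS-driven beta-lactamase reporter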).
Estrogen receptor (Homo sapiens), sequence (P03372 whole entry, looked up): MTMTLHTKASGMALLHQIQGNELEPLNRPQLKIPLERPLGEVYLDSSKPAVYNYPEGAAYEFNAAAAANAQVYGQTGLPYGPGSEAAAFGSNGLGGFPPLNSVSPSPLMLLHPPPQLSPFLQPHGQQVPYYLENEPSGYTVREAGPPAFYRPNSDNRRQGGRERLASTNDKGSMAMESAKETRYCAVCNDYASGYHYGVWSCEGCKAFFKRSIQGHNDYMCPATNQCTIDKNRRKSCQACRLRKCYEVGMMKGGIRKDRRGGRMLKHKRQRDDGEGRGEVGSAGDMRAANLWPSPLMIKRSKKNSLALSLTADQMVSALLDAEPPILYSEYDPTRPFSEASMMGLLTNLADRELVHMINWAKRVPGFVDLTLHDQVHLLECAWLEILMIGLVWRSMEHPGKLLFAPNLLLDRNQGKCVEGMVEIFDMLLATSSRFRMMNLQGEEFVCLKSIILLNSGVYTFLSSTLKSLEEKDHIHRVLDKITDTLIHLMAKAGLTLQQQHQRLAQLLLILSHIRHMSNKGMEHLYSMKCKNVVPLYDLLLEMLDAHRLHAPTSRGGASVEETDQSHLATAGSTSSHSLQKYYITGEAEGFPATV
For assay [6] the target is unchanged. The assay is described as follows: qHTS assay to identify small molecule agonists of the estrogen receptor alpha (ER-alpha) signaling pathway using the BG1 cell line (AID 743079). Further: nearly all actives have a fitted effect of over 20% in size. Further: potency means the concentration at half of the fitted maximal effect.
Assay [7] in a line: qHTS assay to identify small molecule antagonists of the estrogen receptor alpha (ER-alpha) signaling pathway using the BG1 cell line (AID 743080; calls by dose curve;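 further: BG1 cells stimulated with 17beta-estradiol alongside compound; series mostly up to about 70 µM; nearly all actives have a fitted effect of over 25% in size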). In short, it runs like this:
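BG1-Luc-4E2 cells (endogenous full-length ER-alpha, 4xERE luciferase) hormone-starved 5 days in charcoal-stripped FBS, plated 4,000/well for 24 h, then compound plus 17beta-estradiol for 21.5 h at 37 C; ONE-Glo luminescence read.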

Assay [8] is described as follows: qHTS assay to identify small molecule antagonists of the estrogen receptor alpha (ER-alpha) signaling pathway using the BG1 cell line - cell viability counter screen (AID 743081).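 Further: compound given together with 17beta-estradiol as the ER stimulus; series mostly up to about 70 µM; nearly all actives have a fitted effect of over 45% in size.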
For the next assay, the target named is Aromatase (Homo sapiens) (UniProt P11511). The assay is described as follows: qHTS assay to identify aromatase inhibitors (AID 743083). Further: nearly all actives have a fitted effect of over 55% in size. Further: potency means the concentration at half of the fitted maximal effect.
Aromatase (Homo sapiens), sequence (P11511 whole entry, looked up): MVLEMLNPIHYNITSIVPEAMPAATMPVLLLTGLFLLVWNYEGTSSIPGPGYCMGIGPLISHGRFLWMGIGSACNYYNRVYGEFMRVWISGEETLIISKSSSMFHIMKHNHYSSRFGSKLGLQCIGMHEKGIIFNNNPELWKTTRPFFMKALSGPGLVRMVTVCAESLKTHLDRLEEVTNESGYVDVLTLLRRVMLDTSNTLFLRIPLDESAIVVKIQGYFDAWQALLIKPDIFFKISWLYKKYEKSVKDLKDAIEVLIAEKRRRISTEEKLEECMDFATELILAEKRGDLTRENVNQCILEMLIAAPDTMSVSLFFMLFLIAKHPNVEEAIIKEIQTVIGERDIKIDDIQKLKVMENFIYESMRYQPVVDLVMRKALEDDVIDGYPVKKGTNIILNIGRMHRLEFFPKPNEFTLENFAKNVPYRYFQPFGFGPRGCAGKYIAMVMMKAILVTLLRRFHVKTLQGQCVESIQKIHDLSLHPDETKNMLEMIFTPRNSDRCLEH
A short description of assay [9]: qHTS assay to identify aromatase inhibitors - cell viability counter screen (AID 743084).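 Further: cells stimulated with testosterone during compound exposure; nearly all actives have a fitted effect of over 55% in size.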 Further: potency means the concentration at half of the fitted maximal effect.

Each structure is given as a SMILES string. Several values for one entry are separate records, joined by “and”; a condition that tells them apart may be missing. Identical values can stand only once. Results filed as inconclusive are left out. Some compounds were tested as several samples or in several runs, with calls that do not always agree. Activity calls are given as the source filed them. Unless noted, the call rests on the fitted dose curve; in most records, active means well fitted curve in the direction sought with a large enough effect in the repeat runs; inconclusive means weak or mixed curves; inactive means no such curve, though single readings can be large; an effect the other way counts as inactive or inconclusive.

For `CC1=CC2C3CC(C=C3C)C2C1` (stereo not given), the Potency result in assay [1], in assay [2], in [3], in [4], in assay [5] and in [6] was “inactive” throughout. The Potency result (in assay [7]; in [8]; in the assay with Aromatase (Homo sapiens); in [9]) was “inactive” each time.

Regarding `c1ccncc1`, the Potency entry in [1], in assay [2], in [3], in assay [4], in assay [5] and in assay [6] was “inactive” in each case. Further, the Potency result (in assay [7]; in assay [8]; in the assay with Aromatase (Homo sapiens); in assay [9]) was “inactive” each time.

As for `CC(C)OB(OC(C)C)OC(C)C`, the Potency entry in assay [1], in assay [2], in assay [3], in assay [4], in assay [5] and in [6] was “inactive” throughout. Also, the Potency entry (in assay [7]; in assay [8]; with Aromatase (Homo sapiens); in assay [9]) was “inactive” throughout.

Consider `CN1C(C(=O)Nc2ccccn2)=C(O)c2ccccc2S1(=O)=O`, for which the Potency entry in assay [1], in [2], in assay [3], in assay [4], in assay [5] and in assay [6] was “inactive” each time. Moreover, the Potency result (in assay [7]; in assay [8]; with Aromatase (Homo sapiens); in assay [9]) was “inactive” each time.

For the molecule `Nc1ccc(Cl)cc1Cl`, the Potency entry in assay [1], in [2], in assay [3], in [4], in assay [5] and in assay [6] was “inactive” throughout. Also, the Potency result (in assay [7]; in [8]; with Aromatase (Homo sapiens); in assay [9]) was “inactive” in each case.

Turning to `CCCCC(CC)COC(=O)c1ccc(N(C)C)cc1` (stereo not given), the Potency entry in [1], in assay [2], in assay [3], in assay [4], in assay [5] and in assay [6] was “inactive” throughout. For the same molecule, the Potency entry (in assay [7]; in assay [8]; with Aromatase (Homo sapiens); in [9]) was “inactive” in each case.

In the case of `Cc1cccc(C(=O)O)c1`, the Potency entry in assay [1], in assay [2], in assay [3], in assay [4], in assay [5] and in assay [6] was “inactive” in each case. For the same molecule, the Potency entry (in assay [7]; in [8]; with Aromatase (Homo sapiens); in assay [9]) was “inactive” throughout.

As to `CC(C)=CCCC(C)CCO` (stereo not given), the Potency entry in [1], in [2], in assay [3], in assay [4], in assay [5] and in assay [6] was “inactive” in each case. Further, the Potency entry (in [7]; in assay [8]; with Aromatase (Homo sapiens); in assay [9]) was “inactive” throughout.

Regarding `CC1=CCC(C(C)(C)O)CC1` (stereo not given), the Potency entry in assay [1], in assay [2], in assay [3], in assay [4], in assay [5] and in assay [6] was “inactive” each time. For the same molecule, the Potency entry (in assay [7]; in assay [8]; in the assay with Aromatase (Homo sapiens); in assay [9]) was “inactive” in each case.

On to `CC(=O)CC/C=C(\C)CCC=C(C)C`, for which the Potency entry in assay [1], in [2], in assay [3], in assay [4], in assay [5] and in assay [6] was “inactive” each time. For the same molecule, the Potency result (in assay [7]; in assay [8]; in the assay with Aromatase (Homo sapiens); in [9]) was “inactive” throughout.

On to `CC(C(=O)O)c1cccc(C(=O)c2ccccc2)c1` (stereo not given), for which the Potency result in [1], in [2], in [3], in [4], in [5] and in assay [6] was “inactive” throughout. The Potency entry (in assay [7]; in assay [8]; in the assay with Aromatase (Homo sapiens); in assay [9]) was “inactive” each time.

As for `O=C(/C=C/c1ccccc1)OCc1ccccc1`, the Potency entry in assay [1], in assay [2], in assay [3], in assay [4], in assay [5] and in assay [7] was “inactive” in each case. In addition, the Potency entry (in assay [8]; in the assay with Aromatase (Homo sapiens); in assay [9]) was “inactive” in each case. Moreover, the Potency in [6] was 29.8 µM (active).

Take `C=C(C)C(=O)OCCOC(=O)C(=C)C`: the Potency result in assay [1], in assay [2], in assay [3], in assay [4], in [5] and in assay [6] was “inactive” throughout. Also, the Potency result (in [7]; in [8]; with Aromatase (Homo sapiens); in assay [9]) was “inactive” in each case.

Take `CCC(C)CO` (stereo not given): the Potency result in assay [1], in assay [2], in assay [3], in [4], in assay [5] and in assay [6] was “inactive” in each case. Moreover, the Potency entry (in assay [7]; in [8]; with Aromatase (Homo sapiens); in assay [9]) was “inactive” in each case.

For `CC(CCC(=O)O)(c1ccc(O)cc1)c1ccc(O)cc1`, the Potency entry in assay [1], in assay [2], in [3], in [4], in assay [5] and in [7] was “inactive” in each case. Also, the Potency entry (in [8]; with Aromatase (Homo sapiens); in assay [9]) was “inactive” throughout. In addition, the Potency in assay [6] is 61.1 µM (active).

As to `c1ccc2sc(SSN3CCOCC3)nc2c1`, the Potency in assay [1] was 13.7 µM (active) and 15.4 µM (active); with Aromatase (Homo sapiens) it was 5.44 µM (active); in assay [9], 6.84 µM (active). Besides, the Potency entry in assay [2], in assay [3], in assay [4], in assay [5], in assay [6] and in assay [7] was “inactive” each time. In assay [8], the Potency result was “inactive”.

On to `OCCO`, for which the Potency entry in [1], in [2], in assay [3], in assay [4], in assay [5] and in [6] was “inactive” in each case. Besides, the Potency result (in assay [7]; in assay [8]; with Aromatase (Homo sapiens); in assay [9]) was “inactive” throughout.

Turning to `Cc1c(C(N)=O)cc([N+](=O)[O-])cc1[N+](=O)[O-]`, the Potency entry in assay [1], in assay [2], in [3], in [4], in assay [5] and in assay [6] was “inactive” each time. Further, the Potency entry (in assay [7]; in assay [8]; with Aromatase (Homo sapiens); in assay [9]) was “inactive” each time.

For `CCCCOCCOCCO`, the Potency result in [1], in [2], in [3], in assay [4], in assay [5] and in [6] was “inactive” each time. Also, the Potency entry in [7], in assay [8] and in assay [9] was “inactive” in each case. For the same molecule, the Potency result with Aromatase (Homo sapiens) was “inactive and 61.1 µM (active)”.
